Source: PubChem BioAssay
Active and inactive are the calls of the source.

Assay: FRG1 promoter luciferase signal modulators, primary screen, FRG1 inhibition for FSHD, cell-based, C2C12 myotubes, firefly/Renilla luciferase, luminescence (AID 1084)
Conditions: higher = more signal, called active from +8 up or from −8 down

Row | Structure (SMILES) | z-score
1 | C=C(CCCC)/C(=C/C[C@H](OC(C)=O)c1ccc(CO)o1)c1cc(C(=O)OC)ccc1OC | -0.313 (inactive)
2 | CC(C)(C)OC(=O)CC[C@]1(C(=O)NCC(O)CO)N=C(c2ccc(OCCCO)cc2)O[C@H]1c1ccccc1CN=[N+]=[N-] (stereo not given in full) | 2.4 (inactive)
3 | COC(=O)[C@@]1(Cc2ccc(OC)cc2)[C@H]2c3cc(C(=O)N(C)C)n(Cc4ccc(OC)c(OC)c4)c3C[C@H]2CN1C(=O)c1ccccc1 | 0.889 (inactive)
4 | [N-]=[N+]=NCc1ccccc1C[C@@]1(C(=O)NCc2ccccc2)N=C(c2ccc(OCCCO)cc2)O[C@@H]1c1ccccc1CN=[N+]=[N-] | -1.95 (inactive)
5 | [N-]=[N+]=NCc1ccccc1[C@H]1OC(c2ccc(OCCCO)cc2)=N[C@@]1(Cc1ccccc1)C(=O)O | 1.82 (inactive)
6 | NC(=O)NCC#Cc1ccc2c(c1)[C@]1(C(=O)N2)[C@H](C(=O)NC[C@H](O)c2ccccc2)[C@H]2C(=O)O[C@H](c3ccccc3)[C@H](c3ccccc3)N2[C@@H]1c1ccccc1OCCO | -0.167 (inactive)
7 | C=C(C(=O)CC[C@H](OC(=O)c1cccnc1)c1ccccc1OCCO)C(C)C | 0.276 (inactive)
8 | COc1ccc([Si](C)(C)[C@@H]2[C@@H](CCO)O[C@]3(C(=O)N(Cc4ccc(N5C(=O)c6cccc7cccc5c67)cc4)c4ccccc43)[C@H]2C)cc1 | -3.01 (inactive)
9 | COc1ccc([Si](C)(C)[C@H]2[C@H](CCO)O[C@@]3(C(=O)N(Cc4ccccc4)c4ccc(N5C(=O)COc6ccccc65)cc43)[C@@H]2C)cc1 | -1.69 (inactive)
10 | O=C1C2C=CC(C(O)c3ccccn3)N(Nc3ccccc3F)C2C(=O)N1c1ccccc1 (stereo not given) | 1.9 (inactive)
11 | CN(C)CCCC[C@@H]1NC(=O)[C@@H]2C[C@H](C(=O)NCCCCCN)[C@H](c3ccc(O)cc3)N2C1=O | -0.926 (inactive)
12 | O=C(NCC(O)CO)[C@@]1(Cc2ccccc2)COC(c2ccc(OCCCO)cc2)=N1 (stereo not given in full) | 0.518 (inactive)
13 | CCOC(=O)N1C(c2ccc(OCCCO)cc2)=NC(C(=O)OC)N1C(=O)OCC (stereo not given) | 1.37 (inactive)
14 | CO[C@H]1O[C@H](CO)[C@@H](OC(=O)Nc2cccc(F)c2)[C@H](OC(=O)Nc2ccccc2-c2ccccc2)[C@@H]1OC(=O)Nc1ccccc1-c1ccccc1 | 1.16 (inactive)
15 | O=C1OCC=C[C@H]2OC34C=CCN(c5ccc6ccccc6c5)C(=O)[C@H]3N(CCO)C(=O)[C@@H]4[C@@H]12 (stereo not given in full) | 1.18 (inactive)
16 | COc1cc2c(cc1O)C(c1ccc(CN3CCCC3)cc1)N(Cc1sc3ccccc3c1Cl)CC2 (stereo not given) | 0.0314 (inactive)
17 | O=C1OCC=C[C@H]2OC34C=CCN(c5ccc(Cl)cc5)C(=O)[C@H]3N(CCCO)C(=O)[C@@H]4[C@@H]12 (stereo not given in full) | -0.0992 (inactive)
18 | NC(=O)[C@@]1(CCS(=O)(=O)c2ccccc2)N=C(c2ccc(OCCCO)cc2)O[C@H]1c1ccccc1 | -1.19 (inactive)

Row | Structure (SMILES) | z-score
19 | CC(=O)NCCCC[C@@H]1NC(=O)[C@@H]2C[C@H](C(=O)NCc3ccc(F)cc3)[C@H](c3ccc(O)cc3)N2C1=O | -0.0693 (inactive)
20 | O=C1OCCC=C[C@H]2OC34C=CCN(c5ccc6ccccc6c5)C(=O)[C@H]3N(CCCCCCO)C(=O)[C@@H]4C12 (stereo not given in full) | 1.66 (inactive)
21 | Cc1ccc(F)cc1S(=O)(=O)N[C@@H]1CCN(Cc2ccc(C(F)(F)F)cc2)C1 | -3.87 (inactive)
22 | CC(C)NC(=O)[C@@]1(c2ccc([N+](=O)[O-])cc2)CC(=O)N(C(C)C)[C@@H]1c1ccc(CO)cc1 | -0.31 (inactive)
23 | C=CCC(OC(C)=O)[C@@H]1[C@@H](N(Cc2ccc(-c3ccccc3)cc2)C(=O)c2ccc(C)cc2)c2cc(OCCCO)ccc2N1C(=O)c1ccc2ccccc2n1 (stereo not given in full) | -1.24 (inactive)
24 | C=CCC(OC(C)=O)[C@@H]1[C@@H](N(Cc2cc3ccccc3o2)C(=O)c2ccc(C)cc2)c2cc(OCCCO)ccc2N1C(=O)c1ccc(-c2ccccc2)cc1 (stereo not given in full) | -1.35 (inactive)
25 | COCCCNC(=O)[C@@]1(Sc2ccc(C)cc2)CC(=O)N(Cc2ccccc2)[C@@H]1c1ccc(CO)cc1 | -1.53 (inactive)
26 | COc1ccc(C(=O)Nc2cccc(CN3C(=O)[C@@]4(O[C@@H](CCn5cc([C@H](O)c6ccccc6)nn5)[C@H]([Si](C)(C)c5ccc(OC)cc5)[C@H]4C)c4ccccc43)c2)cc1 | -1.47 (inactive)
27 | CN1C(=O)C2C=CC(C(O)c3ccccc3)N(NC(=O)OC(C)(C)C)C2C1=O (stereo not given) | 1.82 (inactive)
28 | [N-]=[N+]=NCc1ccccc1C[C@]1(C(=O)NCc2ccccc2)COC(c2ccc(OCCCO)cc2)=N1 | -3.06 (inactive)
29 | C=CC[C@@]1(C(=O)NCCN2CCOCC2)N=C(c2ccc(OCCCO)cc2)O[C@@H]1c1ccccc1CN=[N+]=[N-] | -0.484 (inactive)
30 | C=CCOC(=O)[C@@H]1[C@H]2C(=O)O[C@H](c3ccccc3)[C@H](c3ccccc3)N2[C@H](c2ccc(OCCOC(=O)[C@H]3C[C@H]4C(=O)N[C@@H](CCCC[N+](C)(C)C)C(=O)N4[C@H]3c3cccc(OCCO)c3)cc2)[C@@]12C(=O)Nc1ccc(I)cc12 | 0.179 (inactive)
31 | COc1ccc([Si](C)(C)[C@H]2[C@H](CC(=O)N3Cc4ccccc4C[C@H]3CO)O[C@@]3(C(=O)N(Cc4cccc(I)c4)c4ccccc43)[C@@H]2C)cc1 | -2.84 (inactive)
32 | C=CCCN(CC#C[C@H]1Oc2ccccc2S(=O)(=O)N2CCC[C@@H]12)S(=O)(=O)c1ccc(C)cc1 | -4.31 (inactive)
33 | C[n+]1ccc2ccc(O)cc2c1 | 1.53 (inactive)
34 | COc1ccc([Si](C)(C)[C@@H]2[C@@H](CCO)O[C@]3(C(=O)N(Cc4cccc(N5CCCCC5=O)c4)c4ccccc43)[C@H]2C)cc1 | -3.27 (inactive)
35 | Cc1ccc(N2C(=O)c3ccccc3[C@@H](C(=O)NC(C)C)[C@@H]2c2ccc(CO)cc2)nc1 | 0.822 (inactive)
